The source of these data is the supplement of paper PMC10127200.

Counter-ions that a name gives are not always drawn.

Common to all, as to test: Euclidean distance of Cell Painting phenotypic profile (signed KS, 77 features) to DMSO centroid (dimensionless distance); 5 or 10 uM (library dependent); higher = stronger phenotypic change vs DMSO (phenoactivity)
Holding throughout (settings): 48 h

One test relates to 786-O. Summed up:
(§1)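 Phenoactivity is defined as the Euclidean distance from a compound profile to the median vehicle profile. Each profile comprised 77 Harmony features, scored as signed Kolmogorov-Smirnov statistics versus same-plate vehicle wells, then plate-position corrected, correlation-weighted and replicate-averaged at the top dose. Five cancer lines and one healthy fibroblast line were exposed to library compounds for 48 h at 10 or 5 uM (0.1% DMSO final).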

The next test relates to A549. A digest of the protocol:
as §1

The subject of the next test is DU145. A digest of the protocol:
as §1

The test system of a further test is FB. A digest of the protocol:
as §1

In another test the test system is HEPG2. A digest of the protocol:
as §1

The test system of a further test is OVCAR4. Summed up:
as §1

With `O=NN(CCCl)C(=O)NC1CCCCC1` [Lomustine], the Euclidean distance worked out at 0.894 in the test with 786-O; 0.833 in the test on A549; 0.869 in the test with DU145; 1.05 in the test with FB; 0.457 in the test with HEPG2; 1 with OVCAR4.

In the case of `CC(C(=O)O)c1ccc2c(c1)CC(=O)c1ccccc1S2` (configuration not stated) [Zaltoprofen], the Euclidean distance in the test with 786-O was 1.08; in the test with A549 it was 1.02; with DU145, 1.23; with FB it was 0.873; with HEPG2, 0.423; with OVCAR4 it was 1.24.

`O=c1[nH]cnc2nc[nH]c12` [Hypoxanthine]: the Euclidean distance in the test on 786-O was found to be 1.19; with A549, 1.2; with DU145, 1.16; with FB, 1.66; with HEPG2, 0.856; in the test with OVCAR4, 2.43.

For the molecule `CC1CCc2cc(F)cc3c(=O)c(C(=O)O)cn1c23` (configuration not stated) [Flumequine], the Euclidean distance in the test on 786-O amounted to 1.37; in the test with A549 it was 0.57; with DU145, 1.32; in the test with FB it was 0.897; in the test on HEPG2 it was 0.704; in the test with OVCAR4, 1.44.

Take `CN(C)CCCN1c2ccccc2Sc2ccc(C(F)(F)F)cc21` [Triflupromazine hydrochloride]: the Euclidean distance with 786-O amounted to 1.77; in the test on A549, 1.63; with DU145 it was 1.6; with FB it was 2.36; in the test on HEPG2, 1.76; in the test on OVCAR4, 1.47.

On to `CC(C)Nc1cccnc1N1CCN(C(=O)c2cc3cc(NS(C)(=O)=O)ccc3[nH]2)CC1` [Delavirdine (mesylate)], for which the Euclidean distance with 786-O came out at 1.18; with A549 it was 0.811; in the test with DU145, 2.31; with FB it was 1.56; with HEPG2 it was 0.607; in the test on OVCAR4, 1.51.

In the case of `C1N2CN3CN1CN(C2)C3` [Methenamine], the Euclidean distance was 1.23 in the test on 786-O; 0.437 with A549; 0.592 in the test on DU145; 0.896 in the test on FB; 0.586 with HEPG2; 1.2 in the test with OVCAR4.

With `CN(C)CCc1c[nH]c2ccc(Cn3cncn3)cc12` [Rizatriptan Benzoate], the Euclidean distance is 1.43 in the test with 786-O; 1.08 in the test with A549; 1.46 in the test with DU145; 2.54 in the test on FB; 1.06 with HEPG2; 2.42 in the test on OVCAR4.

For `Cn1nnc(-c2ccc(-c3ccc(N4C[C@H](CO)OC4=O)cc3F)cn2)n1` [Tedizolid], the Euclidean distance with 786-O was found to be 1.38; in the test with A549, 1.13; in the test with DU145 it was 0.583; with FB it was 0.908; in the test with HEPG2 it was 1; with OVCAR4, 1.01.

In the case of `CC(C)CCN1c2nc(Nc3cc(F)c(O)c(F)c3)ncc2N(C)C(=O)C1C` (configuration not stated), the Euclidean distance with 786-O was found to be 1.38; with A549, 1.84; with DU145 it was 2.16; with FB, 1.49; in the test on HEPG2, 0.771; in the test on OVCAR4 it was 2.61.

`C[C@H]1O[C@@H](O[C@H]2[C@@H](O)C[C@H](O[C@H]3[C@@H](O)C[C@H](O[C@H]4CC[C@@]5(C)[C@H](CC[C@@H]6[C@@H]5C[C@@H](O)[C@]5(C)[C@@H](C7=CC(=O)OC7)CC[C@]65O)C4)O[C@@H]3C)O[C@@H]2C)C[C@H](O)[C@@H]1O` [Digoxin]: the Euclidean distance in the test on 786-O stood at 6.92; in the test with A549, 5.56; in the test on DU145, 6.87; in the test with FB, 4.48; in the test on HEPG2, 3.09; in the test on OVCAR4 it was 6.68.

Turning to `CN[C@@H]1[C@@H](O)[C@@H](O[C@@H]2[C@@H](O)[C@H](O[C@H]3O[C@H](CN)[C@@H](O)[C@H](O)[C@H]3O)[C@@H](N)C[C@H]2NC(=O)[C@@H](O)CN)OC[C@]1(C)O` [Isepamicin Sulphate], the Euclidean distance worked out at 1.12 with 786-O; 0.946 in the test with A549; 0.819 with DU145; 1.14 with FB; 0.94 in the test with HEPG2; 1.65 in the test on OVCAR4.

As for `CO[C@@]1(NC(=O)CSC[C@@H](N)C(=O)O)C(=O)N2C(C(=O)O)=C(CSc3nnnn3C)CS[C@@H]21` [Cefminox Sodium], the Euclidean distance in the test with 786-O is 1.29; in the test with A549, 0.521; in the test with DU145, 2.14; in the test on FB, 1.02; with HEPG2, 0.714; in the test with OVCAR4, 1.32.

Regarding `CCOc1ccc2c(c1)C(C)=CC(C)(C)N2` [Ethoxyquin], the Euclidean distance in the test with 786-O worked out at 0.933; in the test on A549, 1.17; in the test with DU145, 0.847; with FB it was 1.62; with HEPG2, 0.54; in the test on OVCAR4 it was 1.95.

With `CCCC(CCC)C(=O)O` [Valproic acid sodium salt (Sodium valproate)], the Euclidean distance was found to be 0.85 in the test with 786-O; 0.706 in the test with A549; 0.534 with DU145; 0.529 in the test on FB; 0.677 in the test with HEPG2; 0.959 in the test on OVCAR4.

Consider `c1ccc(NCc2ccc(CNc3ccccn3)cc2)nc1`, for which the Euclidean distance in the test with 786-O is 0.787; in the test with A549, 1.08; in the test on DU145, 0.956; in the test with FB it was 1.09; in the test with HEPG2, 0.936; in the test on OVCAR4, 1.15.

In the case of `CC(C)CCCC(C)N` (configuration not stated) [Octodrine (2-Amino-6-methylheptan)], the Euclidean distance in the test with 786-O amounted to 1.17; in the test with A549 it was 0.649; in the test with DU145, 0.851; with FB it was 1.24; in the test with HEPG2, 1.34; with OVCAR4, 1.4.

As to `O=C(Nc1ccccc1Br)N[C@@H]1CCN(c2ccc(C(F)(F)F)cn2)C1`, the Euclidean distance in the test with 786-O was determined as 0.896; in the test with A549, 0.999; in the test with DU145, 0.688; in the test with FB it was 0.9; with HEPG2, 0.544; in the test on OVCAR4 it was 1.21.

Regarding `C#C[C@]1(O)CC[C@H]2[C@@H]3CCc4cc(OC)ccc4[C@H]3CC[C@@]21C` [Mestranol], the Euclidean distance turned out to be 1.12 with 786-O; 0.814 in the test with A549; 0.785 in the test with DU145; 1.26 in the test with FB; 0.905 in the test on HEPG2; 1.38 in the test with OVCAR4.

Regarding `CC1(N)CCN(c2cccnc2NC(=O)c2nc(-c3ncccc3C(F)(F)F)cnc2N)CC1`, the Euclidean distance with 786-O turned out to be 2.98; in the test with A549, 2.64; in the test on DU145 it was 3.38; in the test on FB, 2.85; with HEPG2, 3.49; in the test on OVCAR4, 2.63.

`CC(C)NCC(O)COc1ccc(CC(N)=O)cc1` (configuration not stated) [Atenolol]: the Euclidean distance in the test on 786-O was determined as 1.33; in the test on A549 it was 0.613; with DU145, 0.819; with FB, 0.889; in the test on HEPG2, 1.22; in the test with OVCAR4, 0.667.

As for `CNS(=O)(=O)C[C@H]1CC[C@H](N(C)c2[nH]cnc3nccc2-3)CC1`, the Euclidean distance in the test on 786-O was 1.06; with A549, 0.94; with DU145, 1.61; in the test with FB, 1.3; in the test on HEPG2, 0.907; with OVCAR4, 0.949.
